From PubChem BioAssay
14-3-3g Raf: modulators of 14-3-3 gamma protein binding, primary screen, biochemical, fluorescence polarization; FP, 14-3-3gamma / TMR-pS259-Raf peptide binding; actives 0.19% (n = 160,000); 14-3-3 protein gamma (Homo sapiens), P61981; AID 422, 2006; inhibition, % at 40 µM; in the data active = inhibition above about 30%;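 also: 0% = protein plus tracer without compound and 100% = blank with tracer alone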
Target sequence (P61981 whole entry, looked up): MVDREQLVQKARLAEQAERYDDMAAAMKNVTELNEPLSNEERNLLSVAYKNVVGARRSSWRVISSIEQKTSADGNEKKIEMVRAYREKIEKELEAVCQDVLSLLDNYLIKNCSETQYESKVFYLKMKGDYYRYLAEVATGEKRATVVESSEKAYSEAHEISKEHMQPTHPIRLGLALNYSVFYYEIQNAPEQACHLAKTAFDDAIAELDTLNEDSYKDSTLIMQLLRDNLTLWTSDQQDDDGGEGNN
The depositor's hits bear a star; ! = not active in a repeat. The full list was thinned out, with hits kept by preference.

SMILES	14-3-3g Raf
COC(=O)c1cc(Cl)c(NC(=O)c2ccccc2CCc2ccccc2)cc1OC	1.8
CCN1CCN(Cc2c(O)c(Cl)cc3c(C)cc(=O)oc23)CC1	17.0
COc1ccc(Br)cc1-c1noc(C(F)(F)F)n1	0.6
CCN(CC)Cc1c(O)c(Cl)cc2c(C)cc(=O)oc12	63.4*
O=C(CCN1C(=O)c2ccccc2C1=O)NCc1ccccn1	177.4*
O=C1c2cccc3c(N4CCCC4)ccc(c23)C(=O)N1c1ccccc1	-24.4
O=C(C1CCC1)N1CCc2cc(S(=O)(=O)NCCCN3CCCCC3)ccc21	-5.8
COc1ccc2nc(C)cc(Nc3ccc(F)cc3)c2c1	-66.4
Cn1c(=O)c(N2CCOCC2)c2c3c(cccc31)C(=O)c1ccccc1-2	50.3*
COC(=O)c1ccc2c(c1)SC1=C(CCCC1=O)N2	33.4*
CCN(CC)C(=O)c1ccc2c(c1NCCO)C(=O)c1ccccc1C2=O	-310.5
O=C(C1CCC1)N1CCc2cc(S(=O)(=O)NCCCN3CCN(c4ccccc4F)CC3)ccc21	31.1*
O=C(COc1ccc2c(c1)C(=O)CC1(CCCCC1)O2)NCc1ccccn1	-10.1
COc1ccc(Cl)cc1C(=O)Nc1ccc(-c2nc3ccccc3[nH]2)cc1	-12.1
Cc1ccc(N=C2NC(=O)CC(C(=O)Nc3cccc(C(F)(F)F)c3)S2)cc1 (configuration not stated)	0.4
COC(=O)c1ccc(C=Nc2ccc(Cl)c(-c3nc4ccc(C)cc4o3)c2)cc1	-3.2
Cc1cc(Cl)ccc1OCC(=O)NCc1ccccn1	13.5
COc1ccc(-c2nc(CSCC(=O)N3CCC(C(N)=O)CC3)c(C)o2)cc1OC	2.6
O=C(Nc1cccc(C(F)(F)F)c1)c1ccc(Br)c([N+](=O)[O-])c1	73.4*
Cc1cc(Br)ccc1N1C(=O)C2C3C=CC(C3)C2C1=O (configuration not stated)	-6.3
O=C(Nc1cc(C(=O)N2CCN(c3ccccc3Cl)CC2)ccc1N1CC2CC(C1)c1cccc(=O)n1C2)c1cc2ccccc2oc1=O (configuration not stated)	-2.7
COc1ccc(C(C)=O)c2c(O)cccc12	3.3
O=C(NCc1ccccn1)C1CCN(S(=O)(=O)c2cnc[nH]2)CC1	58.7*!
O=C1C2C3C=CC(C2C(=O)N1c1ccc(O)cc1)C1C2C(=O)N(c4ccc(O)cc4)C(=O)C2C31 (configuration not stated)	63.7*
CCOc1ccc(CNC(=O)c2cn(CC(C)C)c(=O)c3c2c2ccccc2n3C)cc1	-8.3
SMILES	14-3-3g Raf
COCCn1c(=S)[nH]c2cc(C(=O)N3CCCC3)ccc2c1=O	-2.8
COC(=O)c1ccc(C2C3=C(CCCC3=O)Nc3ccc4nc(C)ccc4c32)cc1 (configuration not stated)	1.0
O=C(Nc1cccnc1)c1cccnc1	0.5
O=C(NCc1ccccn1)c1cc(S(=O)(=O)N2CCOCC2)ccc1F	113.6*
O=C(CCn1nc(-c2ccccc2)ccc1=O)NCCCN1CCCCC1	-2.8
O=C(CN1C(=O)c2ccccc2C1=O)NCc1ccccn1	14.2
COc1ccc(NC(=O)c2cccnc2SCc2ccccc2C)cc1OC	-3.5
CCOc1cc2c(cc1OCC)C1C(C(=O)Nc3ccc(Br)cc3C)c3ccccc3C(=O)N1CC2 (configuration not stated)	2.9
Cc1c(C(=O)NCc2cccs2)oc2ccc(S(=O)(=O)N3CCOCC3)cc12	-1.9
Cc1ccc(C)c(Nc2cc(C(=O)NCc3ccccn3)c3ccccc3n2)c1	7.5
COc1ccc(C2=NN(S(C)(=O)=O)C(c3ccccc3Cl)C2)cc1OC (configuration not stated)	-350.7
Cc1ccc2cc3cc(C(=O)N4CCC(N5CCCCC5)CC4)oc3nc2c1	-5.8
Cc1ccc(C)c(Nc2ccc3nonc3c2[N+](=O)[O-])c1	-9.6
O=C(Nc1cccc(C(F)(F)F)c1)c1ccc(NC(=O)c2cccc(Br)c2)cc1	-14.7
COc1ccc2c3c(cccc13)OCC2=O	-3.9
O=C(Nc1cccc(C(F)(F)F)c1)c1c[nH]c2ccc(S(=O)(=O)N3CCc4ccccc4C3)cc2c1=O	2.6
CCOc1ccccc1-n1c(SCC(N)=O)nnc1-c1cccnc1	1.8
COc1ccc(/C(O)=C2/C(=O)C(=O)N(CCCN(C)C)C2c2ccc(Cl)cc2)cc1OC (configuration not stated)	-6.3
O=C(Nc1ccccc1Cl)c1cc(S(=O)(=O)N2CCCc3ccccc32)ccc1F	3.9
CCCCSc1nnc2c(n1)OC(c1ccccc1OC)Nc1ccccc1-2 (configuration not stated)	-0.7
O=C(COc1ccc2c(c1)C(=O)CC1(CCCCC1)O2)NCc1ccccc1	-0.8
CCOC(=O)c1ccc(NC(=O)Cn2cccc2)cc1	-4.3
Cc1ccc(C)c(Nc2c([N+](=O)[O-])ccc3nonc23)c1	-13.3
COc1cc2c(cc1OC)C(C(=O)NCCCN1CCCCCC1)C(c1cccnc1)N(C)C2=O (configuration not stated)	4.0
O=C(O)c1cccc(NC2=C(N3CCCC3)C(=O)c3ccccc3C2=O)c1	-22.3
SMILES	14-3-3g Raf
CCS(=O)(=O)N1CCN(c2ccc([N+](=O)[O-])c(-n3nc(C)c4ccccc4c3=O)c2)CC1	-0.8
c1ccc2c(C(c3ccsc3)c3c[nH]c4ccccc34)c[nH]c2c1	-19.2
CCn1c(CSc2nnc3ccccn23)nc2cc(C(=O)O)ccc21	138.6*
Cc1ccccc1C(=O)Nc1ccccc1C(=O)Nc1ccccc1	35.1*
C=CSc1sc(Cl)c(N2CCCC2)c1[N+](=O)[O-]	-27.3
COc1ccc(NC(=NS(=O)(=O)c2ccccc2)c2ccc(Cl)cc2)cc1	-1.7
CCN1C(=O)CC(C(=O)Nc2ccc(F)cc2)SC1=Nc1ccccc1 (configuration not stated)	-5.0
CCC(=O)N1CCc2cc(S(=O)(=O)NCCN3CCCCC3C)ccc21 (configuration not stated)	-0.3
COc1ccc(C=Nc2ccc3ncccc3c2)cc1	13.6
COc1ccc(Cl)cc1NC(=O)C1CCCN(S(=O)(=O)c2cccc3nsnc23)C1 (configuration not stated)	0.4
CN(Cc1ccccc1)C(=O)c1cc(N2C(=O)C3C4CCC(C4)C3C2=O)ccc1Cl (configuration not stated)	2.5
Nc1ccc2c3c(cccc13)C(=O)N(c1ccccc1)C2=O	86.8*
COC(=O)c1ccc2c(c1)NC(=O)CS2	-1.9
Cc1cc(NC(=O)c2cccc3ccccc23)ccc1-c1cc2ccccc2oc1=O	-8.3
Cc1cc(=O)oc2c(CN(CC(C)C)CC(C)C)c(O)ccc12	-18.5
Cc1nc2nc[nH]n2c(=O)c1NC(=O)c1cccs1	-1.1
Cc1ccc(S(=O)(=O)c2c(C)nn(-c3ccccc3)c2OC(=O)c2cccc([N+](=O)[O-])c2C)cc1	-5.0
O=C(C1CCC1)N1CCc2cc(S(=O)(=O)NCCN3CCCC3)ccc21	-0.8
COc1ccc(C2/C(=C(\O)c3ccc([N+](=O)[O-])cc3)C(=O)C(=O)N2c2ccccc2)cc1OC (configuration not stated)	8.3
Cc1ccc(C)c(Nc2ccc([N+](=O)[O-])c3nonc23)c1	34.3*
Cc1c(C(=O)NCc2ccccn2)oc2ccc(S(=O)(=O)N3CCC(C)CC3)cc12	62.7*
Cc1cc(C)c(Cn2c(=O)n(CC(=O)NCCc3ccccc3)c(=O)c3sccc32)c(C)c1	2.3
COc1ccc(Nc2cc(C)nc3c(C)cccc23)cc1	-6.0
